In PubChem BioAssay (NCI) one finds growth data, which are given here for 15 compounds.

Holding throughout (test): NCI-60 one-dose screen, 48 h (100 = growth as untreated, 0 = no growth, -100 = all killed)
What all share (settings): 10 µM unless noted

Assay [1] has as its system NCI-H23 lung.
Assay [2] has as its system NCI-H226 lung.
In assay [3] the test system is HOP-62 NSCLC.
For assay [4], the system named is NCI-H460 lung.
In assay [5] the test system is NCI-H522 lung.
Assay [6] deals with A549/ATCC NSCLC.
Assay [7] concerns 786-0 renal.
Assay [8] has as its system COLO 205 colon.
Assay [9] concerns NCI-H322M lung.
In assay [10] the test system is HOP-92 NSCLC.

The panel holds about 83,000 compounds, 20% with a hit somewhere; the sample as a whole holds those more often.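 Single-concentration screen, 48 h exposure, 96-well plates. Endpoint: percent growth. Below 10 = active.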 Values without a mark were called inactive. Calls of active or inactive are those of the source.

In the case of `COc1ccc(-c2nc3cc(C)ccc3n2CC(=O)N=Nc2c(O)[nH]c3ccc(Br)cc23)cc1`, the growth in [1] was -45.5% (active); in [2], -13.4% (active); in assay [3], -49.7% (active); in assay [4], 8.15% (active); in assay [5] it was 25%; in assay [6], -68.6% (active). The growth in [7] was 25.6%; in assay [8], -47.2% (active).
With `O=c1oc2ccccc2cc1-c1csc(N=Nc2c(O)[nH]c3ccc(Cl)cc23)n1`, the growth in [1] is 98.7%; in [2], 98.3%; in [9] it was 114%; in assay [4] it was 109%; in assay [5], 98.7%; in [6], 102%. The growth in assay [7] is 86.3%; in [8], 136%.
Take `COc1ccc2cc([C@H](C)C(=O)N/N=C/c3ccc(Br)cc3)ccc2c1`: the growth was 101% in assay [1]; 103% in [2]; 90.1% in assay [3]; 100% in assay [4]; 103% in [10]; 92% in assay [5]. The growth in assay [6] is 100%; in assay [7] it was 95.4%; in [8], 108%.
For the compound `Cc1ccc(S(=O)(=O)c2nc(S(=O)(=O)c3ccc(C)cc3)c(N3CCN(C)CC3)s2)cc1`, the growth in assay [1] is 56%; in assay [2], 67.3%; in [9] it was 67.3%; in [4], 40.1%; in assay [5], 15.2%; in assay [6], 59.5%. Moreover, the growth is 47.5% in assay [7] and 78% in assay [8].
As to `CCCSc1nc(NCCc2c[nH]c3ccccc23)c(C#N)c(-c2ccc(F)cc2)n1`, the growth in assay [1] is 80.6%; in assay [2] it was 32.5%; in assay [3], 40.4%; in assay [4] it was 14.1%; in [10], 52.1%; in [5] it was 61.3%. The growth was 58.6% in assay [6], 62.4% in assay [7] and 44% in [8].
Turning to `Clc1cccc(Cl)c1/C=C/c1cc(/C=C/c2ccc(Br)cc2)c2ccccc2n1`, the growth in [1] was 98.2%; in assay [2], 93%; in assay [3], 94%; in assay [4] it was 99.5%; in assay [10] it was 86.2%; in assay [5], 97.9%. Moreover, the growth in assay [6] is 98.2%; in assay [7] it was 92.2%; in assay [8], 117%.
Take `O=C(NNc1nc2cc(F)ccc2n2c(C(=O)N3CCN(C4CC4)CC3)ccc12)c1ncccn1`: the growth in [1] was 38.4%; in [2], 11.4%; in assay [9], 29.9%; in assay [4], 8.44% (active); in [10], 69.2%; in [5], 67.1%. In addition, the growth in assay [6] is 24.5%; in assay [7], -9.79% (active); in assay [8] it was 7.77% (active).
Regarding `N/C(=N\c1nc2ccccc2s1)NC(=O)Nc1ccccc1Br`, the growth in [1] is -24.4% (active); in [2] it was 8.79% (active); in assay [9] it was 14.6%; in assay [4], -26.1% (active); in assay [5], -61.3% (active); in assay [6], -26.2% (active). For the same compound, the figures for the growth in assay [7] and in [8] were -24.9% (active) and -72.6% (active), respectively.
On to `C=C1CCC2C3(C)COC(c4ccccc4)OC3CCC2(C)C1CC(Sc1ccccc1)C1=CCOC1=O` (stereo unspecified), for which the growth in assay [1] is 44.2%; in [2] it was 10.6%; in assay [3], 88.6%; in assay [4] it was 84.6%; in [5], 3.01% (active); in assay [6], 35.3%. Moreover, the growth is 52.3% in assay [7] and 71.3% in [8].
On to `O=C1CC(Sc2n[nH]c(-c3ccncc3)n2)C(=O)N1c1ccc(Br)cc1` (stereo unspecified), for which the growth in [1] was 104%; in [2], 117%; in assay [9], 104%; in assay [4], 117%; in [5], -33.6% (active); in assay [6], 106%. Besides, the results for the growth in assay [7] and in [8] were 106% and 116%, respectively.
For `CCN1CCN(Cc2ccc(C(=O)Nc3cccc(C#Cc4cccc5[nH]nc(N)c45)c3)cc2C(F)(F)F)CC1`, the growth in assay [1] is -82.6% (active); in [2], -35.2% (active); in assay [9] it was -95.2% (active); in [4], -39.2% (active); in assay [10], -69.8% (active); in [5] it was -59.9% (active). Moreover, the growth in assay [6] was -84.8% (active); in [7], -98.5% (active); in assay [8], -86.6% (active).
With `N#Cc1cnn(C(=O)c2ccccc2Br)c1NC(=O)c1ccc(Br)cc1Cl`, the growth in assay [1] is 104%; in [2], 99.2%; in assay [3], 97.9%; in assay [4] it was 105%; in assay [10], 111%; in assay [5] it was 102%. For the same compound, the figures for the growth in assay [6], in assay [7] and in [8] were 93.9%, 95.8% and 102%, respectively.
Turning to `O=C(O)Cn1c(O)c(/C=C2/C=c3cc4c(cc3=NC2=O)OCCO4)sc1=S`, the growth in assay [1] is 97.7%; in [2], 103%; in [9], 101%; in [4], 118%; in assay [5], 103%; in assay [6], 114%. For the same compound, the growth in [7] is 108%; in assay [8], 119%.
Regarding `COc1c(F)ccc(C(=O)Nc2ccc3nc(NC(=O)C4CCCN(S(=O)(=O)c5ccc(Br)s5)C4)sc3c2)c1F` (stereo unspecified), the growth was 82.7% in [1]; 75.1% in assay [2]; 104% in assay [3]; 86.5% in assay [4]; 74.2% in assay [5]; 79.7% in assay [6]. The growth in assay [7] is 61.5%; in assay [8], 101%.
In the case of `C=C1CCC2C3(C)COC(c4cccs4)OC3CCC2(C)C1CC(Sc1ccccc1)C1=CCOC1=O` (stereo unspecified), the growth in [1] was 79.1%; in assay [2], 87.7%; in assay [9], 94.9%; in [4] it was 107%; in assay [5], 65.5%; in [6] it was 79.7%. The growth in assay [7] is 91.9%; in assay [8], 115%.
